# In PubChem BioAssay (NCI):
# Where “and” joins values, the source holds several entries; their conditions need not be identical. Equal values may be shown once. Compounds without any hit were thinned out: in the full panel of roughly 79,000, 15% have a hit. Unmarked numbers belong to inactive results. Calls of active or inactive are those of the source. No stated cut-off is given here; in the data, active means growth inhibition above about 70%; inactive means the rest.
# What was measured:
# [1] = NCI Yeast Anticancer Drug Screen. Data for the rad50 strain (AID 155);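 further: 0% = growth of vehicle-only cultures of the same strain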; conditions: S. cerevisiae rad50 strain growth inhibition, active compounds read high; at 50.0 µM unless noted
# Procedure, shortened: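 Growth of the mutant yeast was measured after compound exposure and referenced to vehicle-treated cultures.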
# [2] = NCI Yeast Anticancer Drug Screen. Data for the mec2-1 strain (AID 157); conditions: S. cerevisiae mec2-1 strain, active compounds read high; at 50.0 µM unless noted
# Procedure, shortened: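 Mutant yeast (mec2-1) grown with compound; growth inhibition relative to vehicle control reported.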
# [3] = NCI Yeast Anticancer Drug Screen. Data for the sgs1 mgt1 strain (AID 161);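 further: 0% = growth of cultures given vehicle only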; conditions: S. cerevisiae sgs1 mgt1 strain, active compounds read high; at 50.0 µM unless noted
# Procedure, shortened: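 Growth of a repair-deficient yeast mutant was monitored after compound treatment and expressed as inhibition relative to vehicle-treated cultures.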
# [4] = NCI Yeast Anticancer Drug Screen. Data for the cln2 rad14 strain (AID 165);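 further: 0% = growth equal to vehicle treated cultures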; conditions: S. cerevisiae cln2 rad14 strain, active compounds read high; at 50.0 µM unless noted
# Procedure, shortened: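 Readout is yeast growth inhibition versus vehicle-treated controls, using a strain with cln2 and rad14 alterations exposed to compound.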
# [5] = NCI Yeast Anticancer Drug Screen. Data for the bub3 strain (AID 167); conditions: S. cerevisiae bub3 mutant strain, active compounds read high; at 50.0 µM unless noted
# Procedure, shortened: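 Whole-cell yeast assay. The mutant strain was incubated with compounds, and growth inhibition was determined by comparison with vehicle-treated cells.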
# [6] = NCI Yeast Anticancer Drug Screen. Data for the mlh1 rad18 strain (AID 175); conditions: S. cerevisiae mlh1 rad18 strain growth inhibition, active compounds read high; at 50.0 µM unless noted
# Procedure, shortened: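 Genetically defined yeast (DNA repair-deficient) exposed to compounds; growth inhibition determined relative to vehicle.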
SMILES,growth inhibition [1],growth inhibition [2],growth inhibition [3],growth inhibition [4],growth inhibition [5],growth inhibition [6]
CC1(C)COC(c2ccc3c(c2)OCO3)N1 (stereo unspecified),0.5%,-8.45%,-5.7%,-19.6%,-9.75%,0.6%
C[n+]1ccc2ccccc2c1,6.9% and -7.2%,0.55% and 5.3%,21.2% and 1.15%,-36.8% and -2.25%,3.05% and -6.5%,9.6% and 10.4%
CCN(CC)C(=S)Oc1cc(Cl)c(Cl)cc1Cl,-5.45%,3.8%,-5.2%,-2.55%,18.7%,21.2%
Cc1[nH]c2ccccc2c1/C=C/c1c[nH]c2ccccc12,22%,29.9%,27.1%,15.8%,55.5%,40.4%
O=C(O)/C=C/c1ccc(OS(=O)(=O)O)cc1,-12.6%,-31.4%,-14.9%,7.8%,-9.8%,-7.4%
COC1CCC(=O)N1CN(C(C)=O)c1ccc(C)cc1 (stereo unspecified),10.4%,9.1%,-25.2%,28.4%,3.75%,-28.1%
CCc1ccc(NN=Nc2ccccc2C#N)cc1,8.1%,15.8%,16.2%,-12.7%,-1.65%,16.8%
COc1cc(/C=C/C(=O)O)ccc1O,-6.1%,-17.1%,16.1%,-48%,-12.3%,17.6%
CCCCOC(=O)c1ccccc1C(=O)Nc1ccccc1,7.6%,12.6%,2%,2.1%,4.4%,-19.7%
CCOC(=O)Cn1c(=O)[nH]c(=O)c2c1ncn2Cc1ccccc1,32.9%,-2.35%,-3.1%,13.2%,30.2%,25.7%
CCCSc1nn2cc(NC(=O)OC)nc2s1,-13.5%,-8.7%,-3.75%,-24.5%,7.05%,-6.5%
CCOC(=O)Nc1ccc(F)cc1C,14.8%,5.3%,-7.55%,-4%,7.3%,-1%
COC(=O)NC(=O)c1cn(CCCOC(=O)CCCCCCCCC(=O)OCCCn2cc(C(=O)NC(=O)OC)c(=O)[nH]c2=O)c(=O)[nH]c1=O,-13.5%,-3.8%,-7.45%,9.9%,13.3%,-12.4%
O=C(N[C@@H](CSSC[C@H](NC(=O)OCc1ccccc1)C(=O)O)C(=O)O)OCc1ccccc1,15.6%,0.85%,9.2%,-3.65%,2.7%,2.55%
CC1=C2CC(C)(C)/C=C\C(=O)/C(C)=C\C3=C[C@H](C)C[C@]3(O2)C1=O,60.8%,71.2% (active),72.8% (active),40.4%,64.4%,79.8% (active)
CCCCCCCCCCCCCCCCCCS(=O)(=O)CC(O)CO (stereo unspecified),-4.45%,5.2%,-1.4%,2.4%,-11%,12.4%
Cc1c(C)c(C)c(CCc2c(C)c(C)c(C)c(C)c2C)c(C)c1C,-16.8%,-1.25%,-0.9%,-16.5%,-4.15%,-12.3%
CCCCOC(=O)COc1c(Cl)ccc(Cl)c1Cl,6.95%,-0.75%,7%,-3.5%,11.3%,6.7%
OC(CCN1CC2CCC(CC2)C1)(Cc1ccccc1)c1cccs1 (stereo unspecified),6.75%,2.7%,21.1%,11.2%,17.1%,32.5%
Cc1cc(N(CCC#N)CCC#N)ccc1/C=C1/CN(N2C(=O)/C(=C/c3ccc(N(CCC#N)CCC#N)cc3C)N=C2c2ccccc2)C(c2ccccc2)=N1,-2.7%,-25.4%,-22.6%,5.6%,-28.8%,-11.1%
CN(C)c1ccc(/C=C2\C(=O)/C(=C\c3ccc(N(C)C)cc3)c3ccccc32)cc1,2.95%,-4.25%,-13.8%,-12.5%,1.05%,2.95%

SMILES,growth inhibition [1],growth inhibition [2],growth inhibition [3],growth inhibition [4],growth inhibition [5],growth inhibition [6]
Cc1ccc(C2SC(N)=Nc3c2c(C)nn3C(=O)c2ccc(Cl)cc2)cc1 (stereo unspecified),-36.1%,-42%,-16.4%,-33.5%,-27.6%,-24.9%
Cc1ccc(C=NC23CC4CC(CC(C4)C2)C3)cc1,-3.3%,-28.6%,-24.2%,-24.9%,-35.9%,-20.4%
CC1(C)N=C(N)N=C(N)N1CCCOc1ccc(N)cc1,33.2%,-4.65%,11.8%,5.2%,-3.55%,1.1%
COc1ccc(C=O)cc1OCc1ccccc1,-10.2%,-29.4%,-3.15%,-7.35%,-18.2%,7.55%
CC(=O)c1ccccc1OB(F)F,10.2%,-11.2%,8.8%,-4.45%,1.05%,-11.9%
CCOC(=O)C1=CC(C(=O)OCC)=C2C=CC=C3C=CC=C1N32,7.75%,8.7%,25.9%,-1.65%,-18%,-2.95%
CC1(C)SC(c2ccccc2)SC(c2ccccc2)S1 (stereo unspecified),13.7%,1.4%,-3.3%,3.25%,-0.8%,17.4%
Cc1[nH]c2c(ccc3c2ccc2c(=O)c(C)c(C)[nH]c23)c(=O)c1C,-2.05%,-7.45%,-4.35%,-29%,-0.3%,2.3%
Cc1cc2nc3c(C(OC4OC(CO)C(O)C(O)C4O)C(O)CO)nn(-c4ccc(F)cc4)c3nc2cc1C (stereo unspecified),3.6%,-6.85%,-47.7%,25.6%,3.45%,1%
O=S(=O)(O)c1ccc(Nc2ccccc2)cc1,-1.2% and 5.95%,-38.8% and -24.1%,-11%,-18.3%,2%,-20.9% and 6.2%
COc1cc(C)cc2c1C(C)(C)CCC2(C)C,5.4%,-24.6%,-5.8%,-7.15%,16%,-0.65%
O=C(O)Nc1ccc(I)cc1,-9.2%,-10.2%,1.15%,-25.9%,-4.1%,-12.4%
CCCCC1(CC)COC(C)(CC)OC1 (stereo unspecified),29.4%,15.7%,5.3%,-26.6%,-19.4%,17.5%
O=[N+]([O-])c1ccc(N=Cc2ccc(N(CCF)CCF)cc2)cc1,6.9%,15.9%,16.1%,-60%,-9.2%,10.9%
O=C(CC1(O)C(=O)Nc2ccc(Br)cc21)c1ccc2c(c1)OCO2 (stereo unspecified),2.7%,5.35%,11.4%,-6.5%,36.5%,-1.15%
O=C(O)CCCCC1CCCCC1,53.1%,17.1%,38.8%,17.1%,33.6%,43.1%
Oc1ccc(C(O)CN2CCCC2)cc1O (stereo unspecified),-15.7%,10.9%,-0.1%,-36.1%,2.7%,-15.3%
NCC1COC(c2ccccc2)(c2ccccc2)O1 (stereo unspecified),-2.25%,-12.4%,-12.9%,-32.5%,17.8%,-7.65%
NC(N)=NC(N)=Nc1ccc(S(=O)(=O)O)cc1,-4.7%,-26.9%,-47%,-22.7%,-29.6%,-11.8%
Cc1ccc(C)c(NS(=O)(=O)c2ccc(Cl)cc2)c1,98.9% (active),99.2% (active),99.1% (active),99.3% (active),98.8% (active),99.2% (active)
